# Results taken from PubChem BioAssay (NCATS).
# Values without a mark were called inactive. Inconclusive results are not listed. Activity calls are given as the source filed them. Unless noted, the call rests on the fitted dose curve; in most records, active means well fitted curve in the direction sought with a large enough effect; inconclusive means small, poorly fitted or top-dose-only effect, or another doubt; inactive means no such curve, though single readings can be large; an effect the other way counts as inactive or inconclusive.
# How the values were obtained:
# [1] = biological target: Lysosomal acid glucosylceramidase (Homo sapiens) (UniProt P04062); test: Glucocerebrosidase-p2 (AID 348; in the data active means potency below about 10 µM; further: potency means the concentration at half of the fitted maximal effect); settings: purified GBA, blue fluorogenic substrate, 40 min
# Procedure, shortened: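 Normal human glucocerebrosidase (0.2 nM) with blue fluorogenic substrate (80 uM final) in citrate/phosphate pH 5.9 with 10mM sodium taurocholate, 0.01% tween-20; 40 min RT, NaOH/glycine stop; fluorescence Ex 365/Em 440; AC50 from a titration from 0.6 nM upwards.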
# [2] = AP1 Signaling Pathway (AID 357; active means well fitted curve in either direction with a large enough effect, not every such curve was filed as active; further: on the % scale 0 is the no-effect control and ±100 the full control effect); settings: ME-180 AP-1-bla reporter, EGF-induced, beta-lactamase ratio, 5 h; at 7.69 µM (top of the series) unless noted
# Procedure, shortened: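 AP-1-bla ME-180 cells with beta-lactamase reporter under AP-1 response element, stimulated with EC50 EGF; compounds titrated, 5 hours at 37 degrees Celsius. CCF4 read at 460/530 nm ratio; positive and negative modulators judged by AC50.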
# [3] = biological target: Cytochrome P450 1A2 (Homo sapiens) (UniProt P05177); test: p450-cyp1a2 (AID 410; calls by dose curve; further: potency means the concentration at half of the fitted maximal effect;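 on activity change, negative = inhibition: -100% = full effect of reference inhibitor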); settings: recombinant CYP1A2, luciferin-ME demethylation, luminescence; series mostly up to 57 µM
# Procedure, shortened: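 Read-out is luminescence from luciferin produced by CYP1A2 demethylation of Luciferin-ME (100uM, at Km). Detection reagent stopped the 60 min NADPH-dependent reaction; signals were normalized to 57 uM furafylline.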
# [4] = NFAT Signaling Pathway (AID 444; active means well fitted curve in either direction with a large enough effect, not every such curve was filed as active;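 further: carbachol stimulus at about its EC50 of 1 µM final; on the % scale 0 is the no-effect control and ±100 the full control effect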); settings: Jurkat NFAT-bla M1, carbachol, beta-lactamase ratio, 5 h; at 7.69 µM (top of the series) unless noted
# Procedure, shortened: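 Jurkat cells carrying an NFAT-driven β-lactamase reporter and co-transfected muscarinic M1 receptor were treated with compound plus carbachol (1 uM final, an EC50 level) for 5 h at 37 °C. CCF4 loading followed for 1 h at RT; 460/530 nm ratio gave %activity.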
# [5] = Stat Signaling Pathway (AID 446; active means well fitted curve in either direction with a large enough effect, not every such curve was filed as active;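 further: ME-180 cervical cancer cells given 40 pM IL-6 alongside compound; SIE-controlled beta-lactamase reporter measured as 460/530 nm FRET emission ratio; on the % scale 0 is the no-effect control and ±100 the full control effect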); settings: ME-180 SIE beta-lactamase reporter, IL-6 stimulated, 5 h; at 7.69 µM (top of the series) unless noted
# Procedure, shortened: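 Overnight-plated ME-180 cells bearing a STAT Inducible Element beta-lactamase reporter; 5 h co-exposure to compound and 40 pM IL-6; values normalized to 300 pM IL-6 and 125 nM JAK inhibitor controls.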
# [6] = biological target: Glucocorticoid receptor (Homo sapiens) (UniProt P04150); test: GR-GFP Redistribution (AID 450;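 active means compounds whose dose series gives a full or clear partial fitted curve of increased nuclear translocation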; further: potency means the concentration at half of the fitted maximal effect); settings: U2OS GR-GFP nuclear translocation, laser cytometry, 2 h
# [7] = biological target: Glucocorticoid receptor (Homo sapiens) (UniProt P04150); test: GR-EFC Redistribution (AID 451; calls by dose curve; further: potency means the concentration at half of the fitted maximal effect); settings: CHO-K1 GR-EFC translocation, beta-gal luminescence, 2 h
# Procedure, shortened: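 CHO-K1 cells stably expressing nuclear-localized β-gal enzyme acceptor and GR fused C-terminally to the enzyme donor fragment; ligand-driven nuclear translocation restores β-gal by complementation. Compounds titrated up to 46 uM final, 2 h at 37 °C; luminescence read.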
# [8] = biological target: Mitogen-activated protein kinase 10 (Mus musculus) (UniProt Q61831); test: JNK3 AlphaScreen Assay (AID 530; active means well fitted curve in either direction with a large enough effect, not every such curve was filed as active;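 further: kinase came from lysate of stimulated human HepG2 cells; signal reports phosphorylation of biotinylated GST-cJun 1-79 at Ser73 with 10 µM ATP; on the % scale 0 is the no-effect control and ±100 the full control effect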); settings: JNK3 lysate, c-Jun phosphorylation; series mostly up to 57.1 µM
# Procedure, shortened: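 Biotinylated GST-cJun(1-79) served as substrate for JNK3 in HepG2 lysates stimulated with IL-1beta and TNF-alpha. ATP was 10 uM final, pH 7.6. Ser73 phosphorylation was quantified by AlphaScreen (680 nm excitation).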
# [9] = biological target: 3',5'-cyclic-AMP phosphodiesterase 4B (Homo sapiens) (UniProt Q07343); test: qHTS Assay for Inhibitors of PDE-IV (AID 607; active means well fitted activation curve with a large enough effect in the main read-out, with a control signal flat, not every such curve was filed as active; further: % of control where 0% means no effect); settings: HEK293 ACTOne CNG channel cells, membrane potential fluorescence; series mostly up to 22.9 µM
# Procedure, shortened: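 Live HEK293 cells with a modified cyclic nucleotide-gated (CNG) channel report intracellular cAMP via membrane-potential dye fluorescence (ex 535/em 590 nm). Endogenous PDE-IV was targeted. Compounds were tested at up to 22.9 uM final; RO 20-1724 100 uM served as control.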
# [10] = biological target: Cytochrome P450 2C9 (Homo sapiens) (UniProt P11712); test: qHTS Assay for Inhibitors and Substrates of Cytochrome P450 2C9 (AID 883); settings: recombinant CYP2C9, luciferin-H luminescence, 60 min; series mostly up to 57.1 µM; further: on the % scale 0 is the no-effect control and ±100 the full control effect; nearly all actives have a fitted effect of over 60% in size
# Procedure, shortened: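 A luminogenic readout tracked human CYP2C9 (10nM) converting deoxyluciferin (100uM, at KM) in 25mM KPO4 during 60 min at 37C with regenerated NADPH. Values normalized to 57uM sulphaphenazole as complete inhibition.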
# [11] = biological target: Cytochrome P450 3A4 (Homo sapiens) (UniProt P08684); test: qHTS Assay for Activators of Cytochrome P450 3A4 (AID 885); settings: recombinant CYP3A4, Luciferin-PPXE luminescence, 60 min; series mostly up to 57.1 µM; further: nearly all actives have a fitted effect of over 65% in size
# Procedure, shortened: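 Using 20nM recombinant human CYP3A4 in potassium phosphate (200mM), substrate Luciferin-PPXE at 25uM, luminescent luciferin detection followed a 60-min RT NADPH reaction; data scaled to 57 uM ketoconazole.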
# [12] = biological target: Dual specificity protein kinase CLK4 (Homo sapiens) (UniProt Q9HAZ1); test: qHTS Assay for Inhibitors of CDC-like Kinase 4 (Kinase-Glo Assay) (AID 1770); settings: recombinant Clk4, Kinase-Glo ATP depletion luminescence; series mostly up to 66.7 µM; further: nearly all actives have a fitted effect of over 65% in size; further: potency means the concentration at half of the fitted maximal effect
# Procedure, shortened: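 25 nM Clk4 with 100 uM RS repeat peptide and 1 uM ATP (final) in Tris pH7.5, 10 mM MgCl2, 4.5 h at room temperature. Remaining ATP measured by Kinase-Glo luciferase luminescence.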
# [13] = biological target: Dual specificity protein kinase CLK4 (Homo sapiens) (UniProt Q9HAZ1); test: qHTS Assay for Inhibitors of CDC-like Kinase 4 (ADP-Glo Assay) (AID 1771); settings: recombinant CLK4, ADP-Glo luminescence; series mostly up to 80 µM; further: nearly all actives have a fitted effect of over 70% in size; further: potency means the concentration at half of the fitted maximal effect
# Procedure, shortened: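 In this ADP-Glo format, 1 uM ATP and 100 uM RS peptide served as substrates for 25 nM Clk4 in Mg2+/EGTA/DTT/Triton buffer; reactions ran 1 hr at room temperature before luminescent ADP quantification.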
# [14] = biological target: Ubiquitin carboxyl-terminal hydrolase 1 (Homo sapiens) (UniProt O94782); test: Inhibitors of USP1/UAF1: Pilot qHTS (AID 504865); settings: purified USP1/UAF1, Ub-rhodamine cleavage fluorescence; series mostly up to 54.9 µM;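 further: rhodamine fluorescence freed from ubiquitin-rhodamine substrate followed over time; top concentration of the series differs between compounds; on the % scale 0 is the no-effect control and ±100 the full control effect; nearly all actives have a fitted effect of over 35% in size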
# Procedure, shortened: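 USP1/UAF1 complex at 1 nM preincubated 15 min at room temperature with compound, then Ub-Rho substrate added at 150 nM final. Fluorescence (480/540 nm) read kinetically in 50 mM HEPES pH 7.8, 0.5 mM EDTA, 1 mM TCEP, 0.1 mg/ml BSA, 0.01% Tween-20.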
# [15] = Primary qHTS for small molecule stabilizers of the endoplasmic reticulum resident proteome: Secreted ER Calcium Modulated Protein (SERCaMP) assay (AID 1508630); settings: SH-SY5Y GLuc-SERCaMP (Gaussia luciferase released on ER calcium loss) secretion, thapsigargin, luminescence; series mostly up to 38.4 µM; further: on the % scale 0 is the no-effect control and ±100 the full control effect
# Procedure, shortened: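 The SH-SY5Y reporter protocol was run at 3 concentrations up to 38.3 uM (primary) or 11 concentrations (follow-up): 16 h compound, 100 nM thapsigargin for 4 h, then extracellular luciferase luminescence.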
# [16] = biological target: Dual specificity protein kinase CLK4 (Homo sapiens) (UniProt Q9HAZ1); test: qHTS Assay for Inhibitors of CDC-like Kinase 4 (ADP-FP Assay) (AID 1795); settings: Transcreener ADP fluorescence polarization; series mostly up to 50 µM; further: nearly all actives have a fitted effect of over 60% in size; further: potency means the concentration at half of the fitted maximal effect
# Procedure, shortened: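 Recombinant Clk4 (6.25 nM) phosphorylated 100 uM RS repeat peptide with 1 uM ATP in 25 mM Tris pH 7.5, 10 mM MgCl2, 0.5 mM EGTA, 2.5 mM DTT, 0.01% Triton X-100 for 1 h. ADP was detected by Transcreener ADP2 competitive fluorescence polarization after 30 min at room temperature.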
# [17] = biological target: Cytochrome P450 3A4 (Homo sapiens) (UniProt P08684); test: qHTS Assay for Inhibitors and Substrates of Cytochrome P450 3A4 (AID 884); settings: recombinant CYP3A4, Luciferin-PPXE luminescence; series mostly up to 57.1 µM; further: potency means the concentration at half of the fitted maximal effect; nearly all actives have a fitted effect of over 50% in size
# Procedure, shortened: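 Luminescent readout of luciferin produced by CYP3A4 (20 nM) dealkylation of Luciferin-PPXE, 25 uM (its KM). NADPH-driven reaction ran 60 min at RT after 10 min compound preincubation; data scaled to 57 uM ketoconazole as 100% inhibition.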
# [18] = qHTS Assay for Identification of Small Molecule Agonists for Hypoxia Response Element Signaling Pathway (AID 914; active means well fitted activation curve with a large enough effect in the signal ratio, with a control signal flat, not every such curve was filed as active; the % refers to the signal ratio; further: potency means the concentration at half of the fitted maximal effect; on activation: % of control where 0% means no effect); settings: ME-180 (cervical carcinoma) HRE-bla reporter, beta-lactamase ratio, CoCl2, 17 h; activation: active compounds read high
# Procedure, shortened: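 qHTS titration; ME-180 HRE-bla cells; EC50 CoCl2 co-treatment, 17 h at 37 degrees Celsius; CCF4 dye, ex 405nm, em 460nm and 530nm; %Activity from ratio; AC50.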
# Cytochrome P450 3A4 (Homo sapiens), sequence (P08684 whole entry, looked up): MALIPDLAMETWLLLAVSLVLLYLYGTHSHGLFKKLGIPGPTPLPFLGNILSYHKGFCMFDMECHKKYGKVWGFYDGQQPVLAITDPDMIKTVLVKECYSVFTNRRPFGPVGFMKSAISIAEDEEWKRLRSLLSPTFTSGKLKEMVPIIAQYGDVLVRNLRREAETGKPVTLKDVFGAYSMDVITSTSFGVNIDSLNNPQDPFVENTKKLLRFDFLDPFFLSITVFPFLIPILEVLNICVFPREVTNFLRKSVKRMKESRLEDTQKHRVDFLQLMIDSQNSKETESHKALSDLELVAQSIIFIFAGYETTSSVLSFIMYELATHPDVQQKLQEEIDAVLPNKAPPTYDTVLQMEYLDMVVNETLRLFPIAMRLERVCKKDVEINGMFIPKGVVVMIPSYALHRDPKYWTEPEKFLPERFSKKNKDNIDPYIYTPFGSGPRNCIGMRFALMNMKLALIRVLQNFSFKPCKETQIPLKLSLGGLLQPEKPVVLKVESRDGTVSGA
# Lysosomal acid glucosylceramidase (Homo sapiens), sequence (P04062 whole entry, looked up): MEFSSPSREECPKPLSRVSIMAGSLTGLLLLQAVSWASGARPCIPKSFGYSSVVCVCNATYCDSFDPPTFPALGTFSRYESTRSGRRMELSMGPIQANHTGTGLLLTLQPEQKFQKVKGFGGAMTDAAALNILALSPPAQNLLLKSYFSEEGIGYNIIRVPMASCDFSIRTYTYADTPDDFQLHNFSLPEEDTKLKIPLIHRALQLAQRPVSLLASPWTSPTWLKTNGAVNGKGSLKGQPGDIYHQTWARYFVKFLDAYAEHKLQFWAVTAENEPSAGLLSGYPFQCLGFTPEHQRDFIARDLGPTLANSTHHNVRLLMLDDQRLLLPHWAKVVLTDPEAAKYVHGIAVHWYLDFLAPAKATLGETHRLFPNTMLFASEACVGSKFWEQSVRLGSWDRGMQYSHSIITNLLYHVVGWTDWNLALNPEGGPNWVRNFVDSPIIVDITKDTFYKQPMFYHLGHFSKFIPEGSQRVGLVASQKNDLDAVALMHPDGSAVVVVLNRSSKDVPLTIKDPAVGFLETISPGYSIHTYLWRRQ
# Ubiquitin carboxyl-terminal hydrolase 1 (Homo sapiens), sequence (O94782 whole entry, looked up): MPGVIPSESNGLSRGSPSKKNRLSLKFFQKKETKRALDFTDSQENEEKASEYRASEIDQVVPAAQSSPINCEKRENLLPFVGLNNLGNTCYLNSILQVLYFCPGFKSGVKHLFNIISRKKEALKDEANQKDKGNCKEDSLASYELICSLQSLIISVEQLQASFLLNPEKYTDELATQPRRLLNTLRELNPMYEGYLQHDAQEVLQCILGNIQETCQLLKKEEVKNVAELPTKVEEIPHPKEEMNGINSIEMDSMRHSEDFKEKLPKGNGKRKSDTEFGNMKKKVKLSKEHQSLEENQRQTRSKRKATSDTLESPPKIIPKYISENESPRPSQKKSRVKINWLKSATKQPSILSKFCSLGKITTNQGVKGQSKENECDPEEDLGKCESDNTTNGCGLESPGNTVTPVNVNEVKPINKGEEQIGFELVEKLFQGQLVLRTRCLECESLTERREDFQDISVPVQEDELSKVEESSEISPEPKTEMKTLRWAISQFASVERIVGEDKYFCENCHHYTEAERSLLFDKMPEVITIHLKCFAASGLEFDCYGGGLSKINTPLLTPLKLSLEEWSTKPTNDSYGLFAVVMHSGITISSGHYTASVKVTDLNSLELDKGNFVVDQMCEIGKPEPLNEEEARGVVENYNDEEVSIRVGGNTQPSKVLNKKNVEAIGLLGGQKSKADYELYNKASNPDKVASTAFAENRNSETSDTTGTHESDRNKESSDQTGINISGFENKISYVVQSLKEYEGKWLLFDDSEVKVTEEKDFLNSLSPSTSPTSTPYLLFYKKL
# 3',5'-cyclic-AMP phosphodiesterase 4B (Homo sapiens), sequence (Q07343 whole entry, looked up): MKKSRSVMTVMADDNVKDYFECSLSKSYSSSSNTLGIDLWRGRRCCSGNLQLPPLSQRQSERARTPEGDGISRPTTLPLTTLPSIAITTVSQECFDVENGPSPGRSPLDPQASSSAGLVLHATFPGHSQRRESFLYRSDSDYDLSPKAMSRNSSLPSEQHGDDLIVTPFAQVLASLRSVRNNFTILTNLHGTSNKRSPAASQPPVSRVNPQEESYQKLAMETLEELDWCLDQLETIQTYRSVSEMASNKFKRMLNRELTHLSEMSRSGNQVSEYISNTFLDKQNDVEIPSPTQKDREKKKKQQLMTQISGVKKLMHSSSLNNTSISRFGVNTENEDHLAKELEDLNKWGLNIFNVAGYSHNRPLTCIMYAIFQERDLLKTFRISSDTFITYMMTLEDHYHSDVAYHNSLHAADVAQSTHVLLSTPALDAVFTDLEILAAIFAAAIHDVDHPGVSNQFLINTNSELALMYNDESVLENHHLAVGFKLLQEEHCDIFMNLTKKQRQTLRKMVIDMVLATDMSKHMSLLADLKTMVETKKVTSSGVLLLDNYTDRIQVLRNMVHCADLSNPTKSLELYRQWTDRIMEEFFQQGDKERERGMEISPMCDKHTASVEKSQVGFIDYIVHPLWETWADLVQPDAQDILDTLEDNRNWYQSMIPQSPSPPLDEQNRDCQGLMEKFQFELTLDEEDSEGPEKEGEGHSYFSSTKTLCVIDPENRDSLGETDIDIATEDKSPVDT
# Cytochrome P450 1A2 (Homo sapiens), sequence (P05177 whole entry, looked up): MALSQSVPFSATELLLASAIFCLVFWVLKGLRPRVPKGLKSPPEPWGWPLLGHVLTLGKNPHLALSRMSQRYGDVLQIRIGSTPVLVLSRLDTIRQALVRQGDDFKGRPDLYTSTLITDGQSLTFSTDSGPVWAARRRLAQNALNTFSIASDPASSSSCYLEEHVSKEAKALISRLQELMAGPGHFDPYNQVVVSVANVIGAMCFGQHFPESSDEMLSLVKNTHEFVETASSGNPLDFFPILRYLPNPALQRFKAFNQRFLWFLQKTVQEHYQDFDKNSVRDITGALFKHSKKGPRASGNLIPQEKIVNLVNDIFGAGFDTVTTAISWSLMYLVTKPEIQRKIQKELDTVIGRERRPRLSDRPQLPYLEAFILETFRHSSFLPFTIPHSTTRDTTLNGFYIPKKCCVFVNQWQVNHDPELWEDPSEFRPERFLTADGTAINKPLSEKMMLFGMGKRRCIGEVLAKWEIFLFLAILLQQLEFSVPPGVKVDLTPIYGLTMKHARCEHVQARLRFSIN
# Glucocorticoid receptor (Homo sapiens), sequence (P04150 whole entry, looked up, the tested form may be a part): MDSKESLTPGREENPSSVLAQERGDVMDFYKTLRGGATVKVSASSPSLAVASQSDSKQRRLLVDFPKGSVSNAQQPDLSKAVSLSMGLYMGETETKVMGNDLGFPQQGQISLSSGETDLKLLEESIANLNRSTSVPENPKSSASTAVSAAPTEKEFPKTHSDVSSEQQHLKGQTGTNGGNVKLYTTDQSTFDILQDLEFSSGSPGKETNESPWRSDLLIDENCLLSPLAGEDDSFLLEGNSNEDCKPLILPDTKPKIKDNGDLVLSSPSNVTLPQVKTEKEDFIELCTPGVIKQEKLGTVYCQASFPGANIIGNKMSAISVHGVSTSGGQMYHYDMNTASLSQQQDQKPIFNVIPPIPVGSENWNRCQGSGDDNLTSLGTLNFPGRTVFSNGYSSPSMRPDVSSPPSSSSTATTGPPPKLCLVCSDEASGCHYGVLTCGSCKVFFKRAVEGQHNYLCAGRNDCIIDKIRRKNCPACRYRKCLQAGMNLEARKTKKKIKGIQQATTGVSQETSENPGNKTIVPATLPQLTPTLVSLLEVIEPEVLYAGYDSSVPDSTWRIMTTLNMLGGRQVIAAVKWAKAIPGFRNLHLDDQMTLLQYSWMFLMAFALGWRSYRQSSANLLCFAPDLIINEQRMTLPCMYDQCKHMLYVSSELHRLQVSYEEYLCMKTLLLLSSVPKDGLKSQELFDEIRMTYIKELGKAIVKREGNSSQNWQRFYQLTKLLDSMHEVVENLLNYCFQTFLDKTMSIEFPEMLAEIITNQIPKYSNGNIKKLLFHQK
# Dual specificity protein kinase CLK4 (Homo sapiens), sequence (Q9HAZ1 whole entry, looked up): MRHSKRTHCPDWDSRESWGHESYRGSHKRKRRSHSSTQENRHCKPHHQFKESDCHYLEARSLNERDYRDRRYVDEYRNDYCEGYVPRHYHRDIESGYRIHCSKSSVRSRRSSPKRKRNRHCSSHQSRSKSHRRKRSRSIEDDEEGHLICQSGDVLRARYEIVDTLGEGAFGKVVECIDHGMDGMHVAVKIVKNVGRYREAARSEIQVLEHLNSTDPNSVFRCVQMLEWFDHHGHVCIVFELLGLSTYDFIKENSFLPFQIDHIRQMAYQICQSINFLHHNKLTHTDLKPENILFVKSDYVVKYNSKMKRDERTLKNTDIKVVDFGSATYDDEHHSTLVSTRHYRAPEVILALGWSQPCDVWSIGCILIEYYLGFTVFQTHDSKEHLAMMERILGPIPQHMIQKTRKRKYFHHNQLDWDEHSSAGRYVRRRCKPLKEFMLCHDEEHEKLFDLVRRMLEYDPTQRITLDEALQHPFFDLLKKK
# Cytochrome P450 2C9 (Homo sapiens), sequence (P11712 whole entry, looked up): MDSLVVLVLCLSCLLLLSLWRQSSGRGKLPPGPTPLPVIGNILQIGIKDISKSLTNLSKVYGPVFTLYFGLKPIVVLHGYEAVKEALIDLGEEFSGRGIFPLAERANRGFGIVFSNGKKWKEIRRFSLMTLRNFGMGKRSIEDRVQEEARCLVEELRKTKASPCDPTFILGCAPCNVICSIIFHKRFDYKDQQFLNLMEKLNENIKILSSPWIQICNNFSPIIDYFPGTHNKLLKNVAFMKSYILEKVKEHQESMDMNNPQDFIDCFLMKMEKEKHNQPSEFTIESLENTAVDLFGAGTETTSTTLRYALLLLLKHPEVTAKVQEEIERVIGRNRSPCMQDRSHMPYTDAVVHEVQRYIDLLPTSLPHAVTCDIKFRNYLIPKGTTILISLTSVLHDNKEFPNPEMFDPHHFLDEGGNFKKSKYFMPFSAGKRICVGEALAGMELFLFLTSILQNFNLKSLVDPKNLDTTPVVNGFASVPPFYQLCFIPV
SMILES,Potency [1],"activity change, negative = inhibition [2]",Potency [3],"activity change, negative = inhibition [4]","activity, negative = inhibition [5]",Potency [6],Potency [7],Potency [8],Potency [9],"activity change, negative = inhibition [10]",Potency [11],Potency [12],Potency [13],Potency [14],outcome [15],Potency [16],Potency [17],activation [18],Potency [18]
CN(C)c1nc(-c2cccnc2)nc2ccccc12,> 11.4 µM,12.7%,0.126 µM (active),-1.56%,-4.72%,> 46 µM,> 46 µM,inactive,inactive,81% [at 2.29 µM],inactive,28.2 µM (active),25.1 µM (active),inactive,inactive,,,,
Cc1cnc(CNc2cc(-c3ccc(C(=O)N(C)C)cc3)ncn2)cn1,> 11.4 µM,19.2%,inactive,15.2%,6.75%,> 46 µM,> 46 µM,inactive,inactive,,,12.6 µM (active),14.1 µM (active),inactive,inactive,,,,
COc1ccc2[nH]cc(CCNc3cc(-c4ccc5c(c4)OCO5)ncn3)c2c1,,,,19.3%,,> 46 µM,> 46 µM,,,,,3.98 µM (active),3.16 µM (active),inactive,inactive,2.51 µM (active),,,
CNc1nc(-c2cccc(NS(C)(=O)=O)c2)nc2ccccc12,> 11.4 µM,-8.82%,0.398 µM (active),6.53%,-10.2%,> 46 µM,> 46 µM,inactive,inactive,,inactive,14.1 µM (active),22.4 µM (active),inactive,inactive,,,,
c1cc(NC2CC2)nc(-c2ccoc2)n1,> 11.4 µM,-10.4%,0.251 µM (active),-10.6%,14.4%,> 46 µM,> 46 µM,inactive,inactive,,inactive,inactive,inactive,inactive,inactive,,5.01 µM (active),,
O=c1cnc2cnc(Oc3ccccc3)nc2n1C1CC1,> 11.4 µM,-14%,7.94 µM (active),-5.78%,-13.1%,> 9.22 µM,> 46 µM,inactive,inactive,,,inactive,inactive,inactive,inactive,,,,
Cc1nc2cncnc2n(Cc2ccc(F)cc2)c1=O,> 11.4 µM,-6.19%,10 µM (active),9.35%,-9.93%,> 9.22 µM,> 46 µM,inactive,inactive,,inactive,inactive,inactive,inactive,inactive,,,,
COCCn1c(=O)cnc2cnc(N3CCOCC3)nc21,,8.71%,,-0.664%,-12.6%,> 9.22 µM,> 46 µM,inactive,inactive,,,inactive,inactive,inactive,inactive,inactive,,-5.07%,
CCNc1ncc2nc(-c3ccc(OC)cc3)c(=O)n(Cc3cccs3)c2n1,,,0.631 µM (active),2.94%,,> 9.22 µM,> 46 µM,inactive,,,inactive,inactive,inactive,inactive,inactive,inactive,,,3.16 µM (active)
CN(Cc1ccco1)c1nc(-c2ccoc2)nc2ccccc12,> 11.4 µM,-25.1%,0.398 µM (active),-18.3%,-4.21%,> 46 µM,> 46 µM,inactive,,,,inactive,inactive,inactive,inactive,,,,
CN(C)c1ncc2nc(-c3cc(F)cc(F)c3)c(=O)n(CCc3ccccc3)c2n1,,,inactive,,,> 9.22 µM,> 46 µM,,inactive,,,inactive,inactive,inactive,inactive,inactive,,,2.51 µM (active)
N#CCCn1c(=O)cnc2cnc(Oc3cccc(Cl)c3)nc21,,5.43%,,-14%,-4.72%,> 9.22 µM,> 46 µM,inactive,inactive,,,inactive,inactive,inactive,inactive,inactive,,,
c1cncc(-c2cc(NCc3cccs3)ncn2)c1,> 11.4 µM,19%,1 µM (active),11.4%,7.74%,> 46 µM,> 46 µM,inactive,inactive,,,25.1 µM (active),28.2 µM (active),inactive,inactive,,2.51 µM (active),,
